Source: PubChem BioAssay
Shown are actives, neighbours in structure and some others; about 9.2% of the full set was active somewhere.
NPC1 promoter act – NPC1 promoter activation. Huh7 NPC1 promoter luciferase reporter, 24 h. Potency, µM (series often up to 9.22 µM), usual class: activators. hit rate 2.4% among 320,000. AID 485313; further: nearly all actives have a fitted effect of over 60% in size
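In 1536-well qHTS, Huh7 cells harboring an NPC1 promoter–luciferase construct received compound for 24 h; activation was quantified by luminescence following luciferase reagent addition.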
Rab9 prom act – Rab9 promoter activation; hit rate 2.8% among 320,000; Huh7 Rab9 promoter-luciferase reporter, luminescence, 24 h; Potency, µM (highest dose often 9.22 µM), usual class: activators; further: nearly all actives have a fitted effect of over 60% in size
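Luciferase signal after 10 min detection reagent at ambient indicates Rab9 promoter upregulation; stably transfected Huh7 cells were treated 24 h with compound in DMSO at 37 °C, 5% CO2.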
SMN2 splice up – increases expression of the SMN2 splice variant; HEK293 SMN2-luciferase splicing reporter, luminescence, 30-36 h; Potency, µM (series often up to 46.1 µM), most hits filed as activators; hit rate 2.8% among 210,000; further: nearly all actives have a fitted effect of over 55% in size
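qHTS luciferase splicing reporter: luminescence rises when SMN2 exon 7 is included in transfected HEK293 cells. Compound exposure lasted 30-36 h at 37C, with 4.5 mM final sodium butyrate as control, followed by a ONE-Glo read.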
FLuc counter – inhibits or activates purified firefly luciferase, miR-21 counter-screen; purified FLuc, Km substrates, luminescence inhibition; Potency, µM (doses to about 57.5 µM), hits mostly inhibitors; hit rate 6.9% among 360,000; further: nearly all actives have a fitted effect of over 55% in size
Target sequence (P08659 whole entry, looked up): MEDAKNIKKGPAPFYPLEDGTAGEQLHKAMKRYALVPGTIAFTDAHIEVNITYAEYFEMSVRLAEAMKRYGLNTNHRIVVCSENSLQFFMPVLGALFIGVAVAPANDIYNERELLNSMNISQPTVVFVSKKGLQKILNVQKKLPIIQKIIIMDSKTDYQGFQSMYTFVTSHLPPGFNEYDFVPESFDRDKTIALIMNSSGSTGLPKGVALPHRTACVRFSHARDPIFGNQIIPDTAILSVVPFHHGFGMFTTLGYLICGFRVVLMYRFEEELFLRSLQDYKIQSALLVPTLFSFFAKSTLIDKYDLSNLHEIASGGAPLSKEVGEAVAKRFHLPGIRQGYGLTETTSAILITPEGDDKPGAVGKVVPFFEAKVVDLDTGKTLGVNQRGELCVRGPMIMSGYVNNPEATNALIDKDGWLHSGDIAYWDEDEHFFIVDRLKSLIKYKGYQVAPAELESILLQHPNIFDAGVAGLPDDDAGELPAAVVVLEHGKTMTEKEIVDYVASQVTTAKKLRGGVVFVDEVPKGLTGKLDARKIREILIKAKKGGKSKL
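Purified P. pyralis luciferase, 10 nM final, with Km-level 10 uM D-luciferin and 10 uM ATP in 50 mM Tris acetate pH 7.5, 10 mM Mg acetate, 0.01% Tween-20, 0.05% BSA; 6-point qHTS titration about 60 µM downward; luminescence read.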
ELG1 genotox – inducers of genotoxicity in HEK293T ELG1-luciferase cells; Potency, µM (highest dose often 46 µM), most hits filed as activators; hit rate 1.3% among 330,000; HEK293T ELG1-luciferase reporter, luminescence, 16 h; further: nearly all actives have a fitted effect of over 60% in size
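Step 1: seed 2,000 HEK293T ELG1-luciferase cells per well. Step 2: add compound or DMSO, incubate 16 hr at 37 °C. Step 3: ONE-Glo, 30 min at room temperature, read luminescence.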
ELG1 DNA repair – ELG1-dependent DNA repair inhibition; AID 504467; Potency, µM (highest dose often 46.1 µM), most hits filed as inhibitors; hit rate 2.3% among 330,000; HEK293T ELG1-luciferase reporter, luminescence, 16 h; DNA damage induced by 5-fluorouridine; further: nearly all actives have a fitted effect of over 55% in size
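Step one: seed 2,000 cells per well. Step two: pin-transfer compound or DMSO alongside 5-fluorouridine. Step three: incubate 16 hr, 37 °C, 5% CO2. Step four: add ONE-Glo, wait 30 min, read luminescence.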
Hits are given with their value; i = inactive; ? = inconclusive; nt = no result shown; [ ] = another dose, or the depositor's remark. The call rests on the fitted dose curve; in most records, active means well fitted curve in the direction sought with a large enough effect; inconclusive means small, poorly fitted or top-dose-only effect, or another doubt; inactive means no such curve, though single readings can be large; an effect the other way counts as inactive or inconclusive.

SMILES | NPC1 promoter act | Rab9 prom act | SMN2 splice up | FLuc counter | ELG1 genotox | ELG1 DNA repair
CSC1=NNC(c2ccc(C(C)(C)C)cc2)=NN1 | ? | ? | nt | 12µM | i | ?
O=S(=O)(/C(=C/c1ccc(C(F)(F)F)cc1)c1nc2ccccc2[nH]1)c1ccccc1 | i | i | i | i | i | 16µM
CCOC(=O)c1cn2nc(Oc3ccccc3)ccc2n1 | 2.2µM | 2.8µM | nt | 15µM | ? | ?
CC1CCc2sc(C(=O)Nc3ccc(C(N)=O)cc3)cc2C1 (centres undefined) | ? | i | nt | 2.4µM | ? | ?
Cc1sc2nc3ccc(N4CCCC4)nn3c(=O)c2c1C | ? | i | nt | 12µM | i | i
CCCc1cc(=O)oc2cc(C)cc(OCC(=O)NCCN3CCOCC3)c12 | i | i | nt | i | i | i
COc1ccc(NC(=O)CCCC(=O)NCCc2ccc(OC)c(OC)c2)cc1 | i | i | nt | i | i | i
Cc1cccnc1NC(=O)c1ccc2c(c1)OCO2 | i | i | nt | i | i | ?
COc1cc(/C=C2/C(=N)N3C(SC)=NSC3=NC2=O)ccc1OC(=O)c1ccco1 | ? | ? | nt | 27µM | ? | ?
Cc1cc(C)c2c(=O)cc(C(=O)NCCc3ccc(S(N)(=O)=O)cc3)oc2c1 | nt | nt | i | i | nt | nt
O=C(Nc1ccc2c(c1)OCO2)c1ccc(=O)[nH]n1 | i | ? | nt | ? | i | ?
O=C1CCN(Cc2ccccc2)CCN1CCOc1ccccc1 | ? | 3.55µM | nt | 23.9µM | i | ?
Cc1ccc(Nc2ccc(N3CCN(C(=O)c4ccc([N+](=O)[O-])cc4)CC3)nn2)cc1 | nt | nt | nt | i | nt | nt
Cc1cccn2c(Nc3ccccc3)c(-c3ccc(N4CCOCC4)cc3)nc12 | nt | nt | i | ? | nt | nt
O=C(O)c1ccc(N/N=C/c2ccnc3ccccc23)cc1 | 0.56µM | ? | nt | 1.3µM | ? | ?
CCNC(=O)COC(=O)c1cc(C)nc2ccccc12 | i | i | i | i | i | i
CC(=O)c1ccc(NC2=C(N3CCOCC3)C(=O)c3ccccc3C2=O)cc1 | i | i | i | ? | i | ?
O=C(Nc1cccnc1)c1noc2c1CCCC2 | ? | ? | i | ? | ? | ?
CCC(C)NC(=O)c1cn(CC)c2ccc(S(=O)(=O)N3CCCCCC3)cc2c1=O (centres undefined) | i | i | nt | i | i | 6.5µM
Cc1ccc(NC2=CC(=O)C(=O)c3ccccc32)cc1 | i | i | ? | 10.7µM | i | ?
O=c1ncn(-c2ccc(F)cc2)c2ncccc12 | i | i | i | i | i | i
O=C(CNC(=O)c1ccccn1)N/N=C/c1ccccc1 | i | i | i | ? | i | i
COc1cc(C(=O)Nc2cc(C)c(OCC(=O)N3CCOCC3)c(C)c2)cc(OC)c1OC | i | i | nt | i | i | i
CC(NCC(=O)Nc1cc(S(=O)(=O)N2CCOCC2)ccc1Cl)c1ccc(Cl)cc1Cl (centres undefined) | i | i | nt | i | i | ?
CCn1cc(CNC(=O)/C=C/c2ccc([N+](=O)[O-])cc2)cn1 | i | i | i | i | i | i
SMILES | NPC1 promoter act | Rab9 prom act | SMN2 splice up | FLuc counter | ELG1 genotox | ELG1 DNA repair
COc1cc(OC)c(OC)cc1/C=N/NC(=O)c1cc(-c2cccn2C)n[nH]1 | i | i | i | i | i | i
Cc1ccccc1CNC(=O)C(=O)NCC(c1ccc2c(c1)OCO2)N1CCOCC1 (centres undefined) | nt | nt | nt | i | nt | nt
BrC(=C\c1ccccc1)/C=N/Nc1nc(N2CCOCC2)nc(N2CCOCC2)n1 | i | i | i[1.84 µM] | i | i | 16µM
CCCN1Cc2cccc(C(=O)Nc3ccc(C)cc3)c2C1=O | i | i | i | i | i | i
CCOc1ncccc1C(=O)OCc1cc(=O)oc2c(C)c(C)ccc12 | i | i | i | 3µM | i | i
N#C/C(=C\c1c[nH]c2ccccc12)C(N)=O | i | i | nt | ? | i | i
CCN(CC)CCCNC(=O)c1ccc(Cn2c(SCc3ccccc3)nc3cccnc32)cc1 | nt | nt | nt | 21.3µM | nt | nt
O=C(c1c[nH]c(C(=O)N2CCN(c3ccccc3F)CC2)c1)c1cccc(Cl)c1Cl | i | i | i | i | i | i
CC1N/C(=C\C(=O)c2ccccc2)N(O)C1(C)C (centres undefined) | 2.2µM | 1.4µM | ? | 8.5µM | 8.2µM | ?
Cc1cc2nc(-c3cccc(NC(=O)COc4ccc(Cl)c(C)c4)c3)oc2cc1C | nt | nt | nt | 1.9µM | nt | nt
CCCNC(=O)COC(=O)/C(C#N)=C/c1cc(C)n(CCC)c1C | i | i | i | i | i | i
O=C(NCc1ccccc1)Nc1cccn(Cc2ccccc2Cl)c1=O | i | i | i | 8.5µM | i | ?
CNC(=S)Nc1ccc(Br)cc1 | i | i | i | i | i | i
O=C(c1cc(-c2cccc(O)c2)on1)N1CCCCCC1 | ? | i | nt | 8.49µM | 13µM | ?
O=c1cc(-c2cc(O)c(O)c(O)c2)oc2cc(O)cc(O)c12 | nt | nt | i | nt | nt | nt
COc1cc(/C=N/NC(=O)c2cc(C34CC5CC(CC(C5)C3)C4)[nH]n2)ccc1O | i | i | i | 13µM | ? | i
COc1cccc(NC(=O)CSC2=C(C#N)C(c3ccco3)C3=C(CCCC3=O)N2)c1 (centres undefined) | i | i | i | i[2.3 µM] | i | i
O=C(Cn1ncc(Cl)c(Cl)c1=O)NCC1CCCCC1 | i | i | i | ? | i | 18µM
CNC(=S)N/N=C/c1cn(CCOc2ccc(OC)cc2)c2ccccc12 | i | i | ? | 21.3µM | i | ?
CC(=O)c1c(C)[nH]c(C(=O)NCCc2ccc(Cl)cc2)c1C | i | i | i | i | i | i
COc1ccc2ncc3c(-c4ccccc4)nn(-c4ccc(C)c(C)c4)c3c2c1 | nt | nt | i | i | nt | nt
CC(=O)Nc1ccc(NC(=O)Cn2cc3c(n2)CCCCC3)cc1 | nt | nt | i | i | nt | nt
CCN(CC)C(=O)CSc1nc2c(sc(=S)n2-c2ccccc2)c(=O)n1Cc1ccco1 | i | i | i | i | i | 23.1µM
Cc1ccccc1CSc1cn(CCNC(=O)c2cccs2)c2ccccc12 | nt | nt | i | i | nt | nt
COc1ccc2nc(Nc3ccccc3OC)sc2c1 | 1.12µM | 0.355µM | 2.82µM | 0.477µM | ? | ?
Cc1ccc(NC(=O)Nc2cccc(C)n2)c(C)c1 | i | ? | nt | ? | ? | ?
CCc1ccccc1NC(=O)Nc1ccc2c(c1)N(CC)C(=O)c1ccccc1S2 | nt | nt | nt | i | nt | nt
CC(=O)Cc1nsc(Nc2ccc(F)cc2)n1 | i | i | i | i | i | ?
Nc1nc(-c2cc3ccccc3o2)cs1 | 2.2µM | 2µM | nt | 4.3µM | ? | ?
